Source: PubChem BioAssay
Cruzain inh noDet: qHTS Assay for Promiscuous and Specific Inhibitors of Cruzain (without detergent) | AID 1476, 2009 | purified cruzain, Z-FR-AMC fluorescence, no detergent | Potency, µM, hits mostly inhibitors | actives 2.3% (n = 200,000) | Cruzipain (Trypanosoma cruzi), P25779; also: nearly all actives have a fitted effect of over 40% in size
Target sequence (P25779 123-467 limits assumed): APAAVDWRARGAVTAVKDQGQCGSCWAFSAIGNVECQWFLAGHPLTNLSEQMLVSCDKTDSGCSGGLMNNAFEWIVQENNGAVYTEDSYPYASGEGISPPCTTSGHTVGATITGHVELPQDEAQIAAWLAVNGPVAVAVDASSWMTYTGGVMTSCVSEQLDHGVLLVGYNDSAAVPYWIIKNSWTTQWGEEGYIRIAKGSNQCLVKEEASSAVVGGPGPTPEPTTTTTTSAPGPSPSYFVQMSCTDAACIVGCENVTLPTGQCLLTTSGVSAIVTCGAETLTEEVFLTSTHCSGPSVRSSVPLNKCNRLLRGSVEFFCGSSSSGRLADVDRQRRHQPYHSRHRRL
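Detergent-free condition (0.00005% Triton X-100) in acetate buffer pH 5.5 with DTT. 1.5 nM enzyme and compound were pre-mixed 15 min, then 2 uM Z-FR-AMC substrate added; reaction progress from fluorescence change between first and third reads (60 s).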
Cruzain Triton: qHTS Assay for Promiscuous and Specific Inhibitors of Cruzain (with detergent) | actives 0.43% (n = 200,000) | purified cruzain, Z-FR-AMC fluorescence, 0.01% Triton | Potency, µM, hits mostly inhibitors; also: nearly all actives have a fitted effect of over 40% in size
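Enzyme 1.5 nM, Z-FR-AMC 2 uM, NaOAc 100 mM pH 5.5, DTT 5 mM, Triton X-100 0.01%; 15 min RT compound preincubation; kinetic ex360/em450, 60 s delta.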
A number is an active result; - = inactive; ? = inconclusive. In the library only some 2.6% were active in any assay of this set; here they are far more common. Calls follow the shape of the dose curve; as a rule, active = well fitted curve in the direction sought with a large enough effect; inconclusive = small, poorly fitted or top-dose-only effect, or another doubt; inactive = no such curve, though single readings can be large; an effect the other way counts as inactive or inconclusive.

SMILES | Cruzain inh noDet | Cruzain Triton
O=C(CN1C(=O)c2ccccc2S1(=O)=O)c1ccccc1 | - | -
C=CCN=C1NN=C(c2cc(C)n(CC=C)c2C)CS1 | 25µM | -
Cc1cc(OC(=O)c2c(Cl)cc(Cl)cc2Cl)nc(C)n1 | - | -
O=C(N/C(=C/c1cccs1)c1nc2ccccc2[nH]1)c1ccccc1 | - | -
CCc1cnc2c(c1SCC(=O)Nc1ccc(C(=O)OC)cc1)c(=O)n(C)c(=O)n2C | - | -
Cc1cc(=O)oc(C)c1C(=O)Nc1ccc2ncccc2c1 | - | -
CCNc1ncc2nc(-c3cc(F)cc(F)c3)c(=O)n(CCc3ccccc3)c2n1 | - | -
Cc1ccc(Cc2nnc3n(-c4ccccc4)nc(C(=O)c4ccccc4)n3c2=O)cc1 | 25µM | -
CCOC(=O)c1c(NC(=O)c2ccc(C)cc2)sc2c1CCCCC2 | - | -
COc1cccc(/C=N/NC(=O)c2nc(-c3ccccc3)cc(-c3ccccc3)n2)c1O | 13µM | -
Cc1cccc(NC(=S)N/N=C/c2c[nH]c3ccccc23)c1 | - | ?
O=C(c1csnn1)N1CCC2(CCCN(c3ccccc3)C2)CC1 | - | -
CCOC(=O)c1ccc2c(c1)N(CC(=O)Nc1cc(F)ccc1F)C(=O)c1ccccc1S2 | - | -
O=C(/C=C/c1ccc(Cl)cc1)NC(=S)Nc1ccc(N2CCOCC2)c(Cl)c1 | ? | -
Cc1ccc(NC(=O)Cn2c(=O)c(C(F)(F)F)nc3ccccc32)cc1C | - | -
COc1ccc(/C=C/C(=O)c2cccs2)cc1OC | ? | -
CSCCC(NC(=O)c1ccc(Cl)cc1)C(=O)OCC(=O)Nc1cc(Cl)ccc1C (stereo not given) | ? | 22.4µM
O=C(CSc1nc2c(oc3ccccc32)c(=O)[nH]1)Nc1cccc(Cl)c1 | 7.9µM | -
CC(C)(C)c1ccc(/C=C/C(=O)c2ccc(NC3=NCCCS3)cc2)cc1 | 32µM | -
Cc1ccc(N2C(=O)[C@@H]3[C@H](C2=O)[C@H]2C=CC=NN2[C@@H]3C(=O)Nc2ccc(Cl)cc2)cc1 | - | -
COc1cc2c(cc1NC(=O)c1ccc3c(c1)OCO3)oc1ccccc12 | ? | -
CCOCCc1nn2c(=O)cc(COC(=O)c3ccc(NC(=O)C(C)(C)C)cc3)nc2s1 | - | -
O=C1/C(=C/c2c[nH]c3ccccc23)CCC/C1=C\c1c[nH]c2ccccc12 | 25µM | -
COC(=O)C1=C(C)NC(C)=C(C(=O)OC)C1C(=O)OCC(=O)N1c2ccccc2CC1C (stereo not given) | ? | -
CCc1ccc(N2CCn3c2nc2c3c(=O)n(Cc3c(F)cccc3Cl)c(=O)n2C)cc1 | - | -
SMILES | Cruzain inh noDet | Cruzain Triton
O=C(NC(=S)Nn1cnc2c(cnn2-c2ccccc2)c1=O)c1ccc(Cl)cc1 | - | -
O=C(CSc1nc2ccccc2[nH]1)NC1CCCc2ccccc21 (stereo not given) | - | ?
COc1ccc(-c2cc3ccccc3oc2=O)cc1NC(=S)NC(=O)c1ccc2c(c1)OCCO2 | 12.6µM | -
COc1ccc(/C=N/NC(=O)c2[nH]c3ccc(Br)cc3c2-c2ccccc2)cc1 | ? | -
COc1ccc(-c2cccc(NS(=O)(=O)c3cc(C)c(Cl)cc3C)c2)nn1 | - | -
Cc1c(Cl)cccc1NC(=O)c1ccc(NC(=O)N2CCSc3ncccc32)cc1 | - | -
COc1ccc(Br)cc1/C=N/NC(=O)c1ccc(COc2ccc3c(c2)CCC3)o1 | - | -
NC(=O)CC[C@H](N)C(=O)O | - | -
CCCc1cc(C(=O)NCCc2ccccc2)no1 | - | -
Fc1ccc(-c2ccc(CNCCSc3nnnn3-c3ccccc3)o2)cc1 | - | -
O=C(CSc1nc2c(sc3ccccc32)c(=O)n1CCc1ccccc1)NCc1ccco1 | 5.01µM | -
c1ccc(C2[C@H]3CN(CC4CCCCC4)[C@H](c4ccccc4)C34CC2(c2ccccc2)C4)cc1 (stereo not given in full) | - | -
CCOC(=O)CC1C(=O)NCCN1C(=O)c1cc2c(=O)n3cccc(C)c3nc2s1 (stereo not given) | - | -
O=C(Nc1nc(-c2ccncc2)cs1)C1c2ccccc2Oc2ccccc21 | ? | -
Cc1ccc(N2C(=O)C3C4CC(=O)C(c5ccccc54)C3C2=O)cc1C (stereo not given) | - | -
CCCS(=O)(=O)c1c(S(=O)(=O)CCC)c2c(C)cccn2c1C(N)=O | - | -
O=C(Nc1nc(-c2ccccc2)cs1)c1ccc(S(=O)(=O)N2CCc3ccccc32)cc1 | 6.31µM | -
O=C(OCC(=O)N1CCc2ccccc2C1)c1ccc(N2CCOCC2)c([N+](=O)[O-])c1 | - | -
COc1ccc(C2CC(c3ccc4ccccc4c3OC(C)=O)=NN2C(=O)/C=C/c2ccccc2)cc1 (stereo not given) | 7.9µM | -
CC(CNC(=O)CCn1c(=O)c2cccn2c2ccc(F)cc21)c1ccccc1 (stereo not given) | - | -
COc1ccc(Br)cc1CNC(=O)c1ccc2c(c1)N(Cc1ccc(C)cc1)CCS2 | 10µM | -
Cc1ccc(C2=Nc3ccccc3N(CC(=O)NCc3ccccc3Cl)C(=O)C2)cc1C | 25µM | -
COc1ccc(-c2csc(/C(C#N)=C(\O)CSc3nccn3C)n2)cc1OC | - | -
Cc1ccccc1OCC(=O)N/N=C/c1cc2ccccc2nc1Cl | - | -
COc1ccc(-c2csc(NC(=O)c3ccc(S(=O)(=O)N4CCc5ccccc5C4)cc3)n2)c(OC)c1 | 3.98µM | -
SMILES | Cruzain inh noDet | Cruzain Triton
CCC1=Nc2cc(C(=O)NCc3ccccc3OC)ccc2Sc2ccc(Cl)cc21 | 32µM | -
Cc1ccc(C)c(NC(=S)NC(NC(=O)Cc2cccc3ccccc23)C(Cl)(Cl)Cl)c1 (stereo not given) | 7.9µM | -
CN1CCCC2(CCN(S(=O)(=O)c3ccccc3)CC2)C1 | - | -
Cc1ccc(CNC(=O)CSCc2nc(-c3ccc(Cl)cc3)oc2C)cc1 | - | -
c1ccc2[nH]c(CSc3ncnc4c3oc3ccccc34)nc2c1 | 16µM | ?
O=C1OCCN1C(=O)[C@H]1[C@H](c2ccc([N+](=O)[O-])cc2)C(c2ccccc2)=NN1c1ccc(Br)cc1 | 14.1µM | -
Cc1ccc(-c2noc(-c3ccccc3Br)n2)cc1 | - | -
COc1cc2[nH]c(=S)n(N(C(C)=O)C(C)=O)c(=O)c2cc1OC | - | -
Cc1ccc(NC(=O)CN2CCC(NC(=O)C3CCCCC3)CC2)c(Br)c1 | - | -
O=C(Nc1ccc(Cl)cc1)[C@@H]1[C@@H]2C(=O)N(c3ccc(Cl)cc3Cl)C(=O)[C@@H]2[C@H]2C=CC=NN21 | 16µM | -
Cc1ccc(S(=O)(=O)c2nc(S(=O)(=O)c3ccc(C)cc3)c(NCc3ccco3)s2)cc1 | 31.6µM | -
COc1ccc2oc(=O)c(-c3nnc(-c4ccc(C)cc4)o3)cc2c1 | - | -
COc1cc(NS(=O)(=O)c2ccc(NC(=O)C(C)Oc3ccc(Cl)cc3Cl)cc2)nc(OC)n1 (stereo not given) | - | -
COc1ccc2nc(N/C(N)=N/C(=S)Nc3cccc(C)c3)nc(C)c2c1 | ? | -
COc1cc(/C=C/c2ccc3cccc(OC)c3n2)c(OC(C)=O)c([N+](=O)[O-])c1 | ? | -
O=[N+]([O-])c1cccc(-c2ccc(/C=N/n3c(-c4ccccc4)n[nH]c3=S)o2)c1 | 16µM | -
CCOC(=O)Cn1c(-c2nonc2NC(=O)c2ccccc2F)nc2ccccc21 | 25µM | -
Cc1ccc(CN2CCSc3ccc(C(=O)Nc4ccc(C)cc4)cc32)cc1 | 10µM | -
